# Experimental data reported in the supplement of paper PMC8728848.
# The sample as a whole holds a higher share of the strongest signals than the screen did.
# What was measured:
# Assay in all cases: glycan array binding signal (z-score within array); higher = stronger binding
# Settings in all cases: glycan notation: IUPAC condensed, linker removed
# Gal3S6S(b1-4)GlcNAc = molecular target: Gal3S6S(b1-4)GlcNAc
# In short: (§1)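 Columns mapping to the same glycan were averaged after glycan names were converted to IUPAC-condensed notation. The data come from 3228 arrays in the Consortium for Functional Glycomics database, limited to those with an available protein sequence. Binding is reported as a within-array Z-score averaged across arrays of one protein sequence and across linkers.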
# GalNAc(a1-3)GalNAc = molecular target: GalNAc(a1-3)GalNAc
# In short: as §1
# GalNAc(b1-4)Gal(b1-4)Glc = molecular target: GalNAc(b1-4)Gal(b1-4)Glc
# In short: as §1
# GalNAc3S(b1-4)GlcNAc = molecular target: GalNAc3S(b1-4)GlcNAc
# In short: as §1
# GalNAc3S(b1-4)GlcNAc3S = molecular target: GalNAc3S(b1-4)GlcNAc3S
# In short: as §1
# [1] = molecular target: GalNAc3S(b1-4)[Fuc(a1-3)]GlcNAc
# In short: as §1
# [2] = molecular target: GlcNAc(a1-4)Gal(b1-4)GlcNAc(b1-3)Gal(b1-4)GlcNAc
# In short: as §1
# [3] = molecular target: GlcNAc(a1-4)Gal(b1-4)GlcNAc(b1-3)Gal(b1-4)[Fuc(a1-3)]GlcNAc(b1-3)Gal(b1-4)[Fuc(a1-3)]GlcNAc
# In short: as §1
# [4] = molecular target: GlcNAc(b1-2)Man(a1-3)[GlcNAc(b1-2)Man(a1-6)]Man(b1-4)GlcNAc(b1-4)GlcNAc
# In short: as §1
# [5] = molecular target: GlcNAc(b1-2)[GlcNAc(b1-4)]Man(a1-3)[GlcNAc(b1-2)Man(a1-6)]Man(b1-4)GlcNAc(b1-4)GlcNAc
# In short: as §1
# GlcNAc(b1-3)Gal = molecular target: GlcNAc(b1-3)Gal
# In short: as §1
# [6] = molecular target: GlcNAc(b1-3)Gal(b1-4)GlcNAc(b1-2)Man(a1-3)[GlcNAc(b1-3)Gal(b1-4)GlcNAc(b1-2)Man(a1-6)]Man(b1-4)GlcNAc(b1-4)[Fuc(a1-6)]GlcNAc
# In short: as §1
# [7] = molecular target: GlcNAc6S(b1-3)Gal(b1-4)GlcNAc
# In short: as §1
# Kdn(a2-3)Gal(b1-3)GalNAc = molecular target: Kdn(a2-3)Gal(b1-3)GalNAc
# In short: as §1
# [8] = molecular target: Man(a1-2)Man(a1-3)[Man(a1-2)Man(a1-6)]Man(a1-6)[Man(a1-3)[Man(a1-6)]Man(a1-6)]Man(b1-4)GlcNAc(b1-4)GlcNAc
# In short: as §1
# [9] = molecular target: Man(a1-2)Man(a1-3)[Man(a1-6)]Man(a1-6)[Man(a1-2)Man(a1-3)]Man(b1-4)GlcNAc(b1-4)GlcNAc
# In short: as §1
# [10] = molecular target: Man(a1-2)Man(a1-6)[Man(a1-3)]Man(a1-6)[Man(a1-2)Man(a1-2)Man(a1-3)]Man
# In short: as §1
# [11] = molecular target: Man(a1-2)Man(a1-6)[Man(a1-3)]Man(a1-6)[Man(a1-2)Man(a1-2)Man(a1-3)]Man(b1-4)GlcNAc(b1-4)GlcNAc
# In short: as §1
# [12] = molecular target: Man(a1-3)[Man(a1-6)]Man(a1-6)[Man(a1-2)Man(a1-3)]Man(b1-4)GlcNAc(b1-4)GlcNAc
# In short: as §1
# [13] = molecular target: Man(a1-3)[Man(a1-6)]Man(a1-6)[Man(a1-3)]Man(b1-4)GlcNAc(b1-4)GlcNAc
# In short: as §1
# [14] = molecular target: Man(a1-3)[Man(a1-6)]Man(b1-4)GlcNAc(b1-4)GlcNAc
# In short: as §1
# [15] = molecular target: Neu5Ac(a2-3)Gal(b1-3)GlcNAc(b1-3)Gal(b1-3)GlcNAc
# In short: as §1
# [16] = molecular target: Neu5Ac(a2-3)Gal(b1-3)[Fuc(a1-4)]GlcNAc
# In short: as §1
# [17] = molecular target: Neu5Ac(a2-3)Gal(b1-3)[Fuc(a1-4)]GlcNAc(b1-3)Gal(b1-4)[Fuc(a1-3)]GlcNAc
# In short: as §1
# [18] = molecular target: Neu5Ac(a2-3)Gal(b1-3)[Neu5Ac(a2-3)Gal(b1-4)]GlcNAc
# In short: as §1
# [19] = molecular target: Neu5Ac(a2-6)Gal(b1-4)GlcNAc(b1-2)Man(a1-3)[GlcNAc(b1-2)Man(a1-6)]Man(b1-4)GlcNAc(b1-4)GlcNAc
# In short: as §1
# [20] = molecular target: Neu5Ac(a2-6)Gal(b1-4)GlcNAc(b1-2)Man(a1-3)[Neu5Ac(a2-6)Gal(b1-4)GlcNAc(b1-2)Man(a1-6)]Man(b1-4)GlcNAc(b1-4)[Fuc(a1-6)]GlcNAc
# In short: as §1
# [21] = molecular target: Neu5Gc(a2-8)Neu5Gc(a2-3)Gal(b1-4)GlcNAc
# In short: as §1
# [22] = molecular target: Neu5Gc(a2-8)Neu5Gc(a2-3)Gal(b1-4)GlcNAc(b1-3)Gal(b1-4)GlcNAc
# In short: as §1
# [23] = molecular target: Neu5Gc(a2-8)Neu5Gc(a2-6)Gal(b1-4)GlcNAc
# In short: as §1
# [24] = molecular target: Neu5Gc(b2-6)Gal(b1-4)GlcNAc
# In short: as §1
binder,measurement,setting,value
AMA (Arum maculatun) (protein) MAKLLLLLLLPAIVGLAVPRSAAAVGSNYMLSGETLNTDGRLTNGELTLIMQVDCNLVLYHGGWQSNTANNGRDCKLTLTDFGELVIKSGTGSTVWSSGSKQSMKGNYAAVVHPEGRLVIYGPSVFKINPSGAGLNGLPLRNIPLTNNMLFSGQVLYGDGTLSARNHKLVMQGDCNMVLYGGKYGWQSNTHGNGKYCFAMLTHKGELVIRDDDFKSVWSSKSSSKQGDYVFILQDDSLAIIYGPAVFSTGSKKMISMVTN,glycan array binding signal (z-score),Gal3S6S(b1-4)GlcNAc,-0.213
same,glycan array binding signal (z-score),GalNAc(a1-3)GalNAc,-0.209
same,glycan array binding signal (z-score),GalNAc(b1-4)Gal(b1-4)Glc,-0.203
same,glycan array binding signal (z-score),GalNAc3S(b1-4)GlcNAc,-0.22
same,glycan array binding signal (z-score),GalNAc3S(b1-4)GlcNAc3S,-0.217
same,glycan array binding signal (z-score),[1],-0.216
same,glycan array binding signal (z-score),[2],-0.205
same,glycan array binding signal (z-score),[3],-0.201
same,glycan array binding signal (z-score),[4],6.01
same,glycan array binding signal (z-score),[5],7.69
same,glycan array binding signal (z-score),GlcNAc(b1-3)Gal,-0.211
same,glycan array binding signal (z-score),[6],2.21
same,glycan array binding signal (z-score),[7],-0.202
same,glycan array binding signal (z-score),Kdn(a2-3)Gal(b1-3)GalNAc,-0.207
same,glycan array binding signal (z-score),[8],3.87
same,glycan array binding signal (z-score),[9],3.3
same,glycan array binding signal (z-score),[10],-0.213
same,glycan array binding signal (z-score),[11],4.91
same,glycan array binding signal (z-score),[12],8.56
same,glycan array binding signal (z-score),[13],4.09
same,glycan array binding signal (z-score),[14],3.64
same,glycan array binding signal (z-score),[15],-0.204
same,glycan array binding signal (z-score),[16],-0.218
same,glycan array binding signal (z-score),[17],-0.226
same,glycan array binding signal (z-score),[18],0.441
same,glycan array binding signal (z-score),[19],0.845
same,glycan array binding signal (z-score),[20],0.863
same,glycan array binding signal (z-score),[21],-0.22
same,glycan array binding signal (z-score),[22],-0.215
same,glycan array binding signal (z-score),[23],-0.211
same,glycan array binding signal (z-score),[24],-0.21
